# Earlier results as cited in PubChem BioAssay AID977610.
# About 3,600 (100%) of roughly 3,600 compounds were called active. No cut-off is given here; in the data, nearly all actives have Ki up to about 18000 µM. So high a share suggests a set chosen from earlier hits. The list shows a part of the results.
# Assay: PubChem AID 977610
# Conditions: PDB protein-ligand complexes, literature Ki
compound,measurement,setting,value
O=C(c1ccc(F)c(F)c1Nc1ccc(I)cc1F)N1CC(O)([C@@H]2CCCCN2)C1,Ki,"protein: Dual specificity mitogen-activated protein kinase kinase 1, PDB entry 4lmn",5e-05 µM (active)
ON1CC=CCC1=S,Ki,"protein: Carbonic anhydrase 2 (H94D mutation), PDB entry 4jss",500 µM (active)
CC(C)(C)n1nc(-c2cccc3ccccc23)c2c(N)ncnc21,Ki,"protein: Aminoglycoside 3'-phosphotransferase AphA1-IAB, PDB entry 4gkh",21.5 µM (active)
C[C@H](C[P+](O)(O)[C@H](Cc1ccccc1)NC(=O)[C@H](N)Cc1nn[nH]n1)C(=O)N[C@@H](C)C(N)=O,Ki,"protein: ANGIOTENSIN-CONVERTING ENZYME, PDB entry 4bxk",0.0112 µM (active)
CC(=O)N[C@@H](CC(=O)O)C(=O)N[C@@H](Cc1ccccc1)[P+](O)(O)C[C@@H](C)C(=O)N[C@@H](C)C(N)=O,Ki,"protein: Angiotensin Converting Enzyme N domain glycsoylation mutant (Ndom389), PDB entry 3nxq",0.007 µM (active)
CC(=O)N[C@@H](CC(C)C)C(=O)N[C@H](C(=O)N[C@@H](Cc1ccccc1)C(=O)N[C@]1(C)CCCCCC/C=C/CCC[C@@](C)(C(=O)N[C@@H](CO)C(=O)N[C@@H](C)C(=O)N[C@@H](C)C(=O)O)NC(=O)[C@H](CC2CCC2)NC(=O)[C@H](CCC(N)=O)NC(=O)[C@H](C)NC(=O)[C@H](Cc2c[nH]c3ccccc23)NC(=O)[C@H](Cc2ccc(O)cc2)NC(=O)[C@H](CCC(=O)O)NC1=O)[C@@H](C)O,Ki,"protein: Protein Mdm4, PDB entry 4n5t",0.007 µM (active)
CS[C@H](CCCC1C(=O)NC(N)NC1N)c1ccc(C(=O)N[C@@H](CCC(=O)O)C(=O)O)cc1 (stereo partly drawn),Ki,"protein: Trifunctional purine biosynthetic protein adenosine-3, PDB entry 4ew3",0.18 µM (active)
CS[C@@H](CCCC1C(=O)NC(N)NC1N)c1ccc(C(=O)N[C@@H](CCC(=O)O)C(=O)O)cc1 (stereo partly drawn),Ki,"protein: Trifunctional purine biosynthetic protein adenosine-3, PDB entry 4ew2",0.21 µM (active)
NC(=O)[C@H]1CCCc2c1[nH]c1ccc(Cl)cc21,Ki,"protein: NAD-DEPENDENT PROTEIN DEACETYLASE SIRTUIN-3, MITOCHONDRIAL, PDB entry 4bvb",33.4 µM (active)
CC(C)N(C[C@H]1O[C@@H](n2cnc3c(N)ncnc32)[C@H](O)[C@@H]1O)C1CC(CCc2nc3ccc(C(C)(C)C)cc3[nH]2)C1 (stereo partly drawn),Ki,"protein: Histone-lysine N-methyltransferase, H3 lysine-79 specific, PDB entry 4hra",8e-05 µM (active)
OC[C@H]1OCC[C@@H](O)[C@H]1O,Ki,"protein: GALACTOCEREBROSIDASE, PDB entry 4ccd",32 µM (active)
O=C(O)CCC(=O)O,Ki,"protein: Delta-1-pyrroline-5-carboxylate dehydrogenase, mitochondrial, PDB entry 4lh2",58000 µM (active)
N[C@@H](CCCNC(=O)C[P+](O)(O)O)C(=O)O,Ki,"protein: human ornithine transcarbamylase, PDB entry 1oth",0.1 µM (active)
OC[C@@H]1[C@@H](O)[C@H](O)[C@@H](O)[C@@H]1NCc1ccc(Br)cc1,Ki,"protein: strictosidine glucosidase, PDB entry 3zj8",127 µM (active)
N[C@@H](c1ccc(-n2cccn2)cc1)[P+](O)(O)O,Ki,"protein: M1 family aminopeptidase, PDB entry 4k5o",104 µM (active)
same,Ki,"protein: M17 leucyl aminopeptidase, PDB entry 4k3n",0.011 µM (active)
NC(N)Nc1ccc([C@H](N)[P+](O)(O)O)cc1,Ki,"protein: M1 family aminopeptidase, PDB entry 4k5n",127 µM (active)
NC(N)c1ccc([C@H](N)[P+](O)(O)O)cc1,Ki,"protein: M1 family aminopeptidase, PDB entry 4k5p",345 µM (active)
NC(N)Nc1ccc(C=O)cc1,Ki,"protein: Bovine beta trypsin, PDB entry 1gbt",10000 µM (active)
C=CCNC(=O)[C@@H](NC(=O)[C@@](O)(CCCN(Cc1ccc(-c2cccnc2)cc1)NC(=O)[C@@H](NC(=O)OC)C(C)(C)C)Cc1ccc(CC=C)cc1)C(C)C,Ki,"protein: HIV-1 protease, PDB entry 4cpq",0.018 µM (active)
CCCNC(=O)[C@@H](NC(=O)[C@@](O)(CCCN(Cc1ccc(-c2ccncc2)cc1)NC(=O)[C@@H](NC(=O)OC)C(C)(C)C)Cc1ccc(CCC)cc1)C(C)C,Ki,"protein: HIV-1 protease, PDB entry 4cp7",0.0078 µM (active)
C=CCNC(=O)[C@@H](NC(=O)[C@@](O)(CCCN(Cc1ccc(Br)cc1)NC(=O)[C@@H](NC(=O)OC)C(C)(C)C)Cc1ccccc1)C(C)(C)C,Ki,"protein: PROTEASE, PDB entry 3zps",0.005 µM (active)
C=CCNC(=O)[C@@H](NC(=O)[C@@](O)(CCCN(Cc1ccc(-c2cccs2)cc1)NC(=O)[C@@H](NC(=O)OC)C(C)(C)C)Cc1ccc(CC=C)cc1)C(C)C,Ki,"protein: HIV-1 protease, PDB entry 4cpr",0.035 µM (active)
CC1=C(C(=O)O)N[C@@H]([C@@H](C=O)NC(=O)Cc2cccs2)SC1,Ki,"protein: Carboxylesterases, PDB entry 4ivk",140 µM (active)
Cc1cc(C)nc(N)n1,Ki,"protein: PDE10A2, PDB entry 4llx",1300 µM (active)
CNc1nc2cc3nc[nH]c(=O)c3cc2[nH]1,Ki,"protein: Queuine tRNA-ribosyltransferase, PDB entry 3GEV",2.9 µM (active)
same,Ki,"protein: Queuine tRNA-ribosyltransferase, PDB entry 3V0Y",4.1 µM (active)
CC[C@H]1NC(=O)[C@H](CCCNC(N)N)NC(=O)CNC(=O)[C@H](CCCNC(N)N)NC(=O)[C@@H]2CSCc3cc(cc(c3)CSC[C@@H](C(=O)NCC(N)=O)NC(=O)[C@H](C)NC(=O)[C@H](CO)NC1=O)CSC[C@H](NC(=O)[C@H](C)N)C(=O)N[C@@H](CO)C(=O)N[C@@H](CCCNC(N)N)C(=O)N[C@@H](Cc1ccc(O)cc1)C(=O)N[C@@H](CCC(=O)O)C(=O)N[C@@H](C(C)C)C(=O)N[C@@H](CC(=O)O)C(=O)N2,Ki,"protein: Urokinase-type plasminogen activator (C299A, N322Q mutation), PDB entry 4jk6",0.064 µM (active)
CC(C)[C@@H]1NC(=O)[C@H](CCC(=O)O)NC(=O)[C@H](Cc2ccc(O)cc2)NC(=O)[C@H](CCCNC(N)N)NC(=O)[C@H](CO)NC(=O)[C@@H](NC(=O)[C@H](C)N)CSCc2cc3cc(c2)CSC[C@H](NC(=O)[C@H](CC(=O)O)NC1=O)C(=O)N[C@@H](CCCNC(N)N)C(=O)NCC(=O)N[C@@H](CCCNC(N)N)C(=O)N[C@H](CO)C(=O)N[C@@H](CO)C(=O)N[C@@H](C)C(=O)N[C@H](C(=O)NCC(N)=O)CSC3,Ki,"protein: Urokinase-type plasminogen activator (C122A, N145Q mutation), PDB entry 4jk5",0.028 µM (active)
NC1=NC2=NC[C@@H](CNc3ccc(C(=O)N[C@@H](CCC(=O)O)C(=O)O)cc3)N(C=O)C2C(=O)N1 (stereo partly drawn),Ki,"protein: Serine hydroxymethyltransferase, putative SHMT, PDB entry 4oyt",1550 µM (active)
C[C@]12CC[C@@H](O)C[C@@H]1CC[C@@H]1[C@@H]2CC[C@]2(C)C=CC[C@@H]12,Ki,"protein: Mus musculus constitutive androstane receptor, PDB entry 1xnx",0.416 µM (active)
C[C@@H](NC(=O)CCCC[C@@H](N)C(=O)O)[C@H](O)C(F)(F)F,Ki,"protein: D-ALANYL-D-ALANINE CARBOXYPEPTIDASE, PDB entry 3zcz",0.17 µM (active)
Cc1cc(C)c(Nc2nc(Nc3ccc(C#N)cc3)nc(OCCCN3CCOCC3)n2)c(C)c1,Ki,"protein: HIV-1 reverse transcriptase, p66 subunit RT52A, PDB entry 4o44",0.014 µM (active)
CC(C)N1CCC(C(=O)Nc2c(OCCCO[C@@H]3O[C@H](CO)[C@@H](O)[C@H](O)[C@H]3O)cccc2OCc2cc(-c3ccc(Cl)s3)on2)CC1,Ki,"protein: Alpha Thrombin, hfIIa, PDB entry 4n3l",0.1 µM (active)
Nc1cc(Cl)nc(N)n1,Ki,"protein: PDE10A2, PDB entry 4ms0",410 µM (active)
CCCCCCCCOc1cccc(CSc2ccc(Br)cc2C(=O)O)c1,Ki,"protein: Dehydrosqualene synthase, PDB entry 3tfv",0.08 µM (active)
CC(C)Nc1cc(=O)n(-c2ccccc2)nc1-c1ncn[nH]1,Ki,"protein: MEMBRANE PRIMARY AMINE OXIDASE, PDB entry 4btx",0.29 µM (active)
c1ccc(-c2nc(N3CCOCC3)c3sccc3n2)cc1,Ki,"protein: 3-OXOACYL-[ACYL-CARRIER-PROTEIN] REDUCTASE FABG, PDB entry 4bny",0.08 µM (active)
O=C(O)C1=C[C@H]2OCC=C[C@@](O)(C1)[C@H]2O,Ki,"protein: SHIKIMATE KINASE, PDB entry 4bqs",62 µM (active)
O=C(O)CCc1cccc(C(=O)O)c1,Ki,"protein: FKBO, PDB entry 4bps",1020 µM (active)
CCC1(CC)C[C@@H](C(=O)NCc2ccc(C(N)N)cc2)n2c1c(Cl)nc(NC1CCC1)c2=O,Ki,"protein: Factor VII heavy chain & Factor VII light chain, PDB entry 4isi",0.0073 µM (active)
O=C(O)C(=O)Nc1sc2c(c1C(=O)O)CCSC2,Ki,"protein: human protein-tyrosine phosphatases 1B, PTP-1B, PDB entry 1gfy",8.32 µM (active)
C[C@H](NC(=O)NC1C2CC3CC(C2)CC1C3)C(=O)N1CC[C@H](c2ccccc2Cl)N1c1ccccc1F (stereo partly drawn),Ki,"protein: rat neurolysin, PDB entry 4fxy",0.029 µM (active)
